The sample as a whole holds a higher share of hits than the screen did.
ROC1-CUL1 inh = inhibitors of human ROC1-CUL1 ubiquitin ligase activity. inhibition, % at 10 µM. hit rate 0.6% among 140,000. AID 1347404, 2020. E3 ubiquitin-protein ligase RBX1 (Homo sapiens) + Cullin-1 (Homo sapiens), P62877+Q13616. in vitro K48 di-Ub FRET, acceptor:donor ratio, 45 min; in the data active means inhibition above about 25%
Target sequence (P62877 whole entry, looked up): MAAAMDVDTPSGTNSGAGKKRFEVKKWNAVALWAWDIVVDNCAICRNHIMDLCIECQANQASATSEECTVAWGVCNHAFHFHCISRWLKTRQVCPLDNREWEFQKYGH
Target sequence (Q13616 whole entry, looked up): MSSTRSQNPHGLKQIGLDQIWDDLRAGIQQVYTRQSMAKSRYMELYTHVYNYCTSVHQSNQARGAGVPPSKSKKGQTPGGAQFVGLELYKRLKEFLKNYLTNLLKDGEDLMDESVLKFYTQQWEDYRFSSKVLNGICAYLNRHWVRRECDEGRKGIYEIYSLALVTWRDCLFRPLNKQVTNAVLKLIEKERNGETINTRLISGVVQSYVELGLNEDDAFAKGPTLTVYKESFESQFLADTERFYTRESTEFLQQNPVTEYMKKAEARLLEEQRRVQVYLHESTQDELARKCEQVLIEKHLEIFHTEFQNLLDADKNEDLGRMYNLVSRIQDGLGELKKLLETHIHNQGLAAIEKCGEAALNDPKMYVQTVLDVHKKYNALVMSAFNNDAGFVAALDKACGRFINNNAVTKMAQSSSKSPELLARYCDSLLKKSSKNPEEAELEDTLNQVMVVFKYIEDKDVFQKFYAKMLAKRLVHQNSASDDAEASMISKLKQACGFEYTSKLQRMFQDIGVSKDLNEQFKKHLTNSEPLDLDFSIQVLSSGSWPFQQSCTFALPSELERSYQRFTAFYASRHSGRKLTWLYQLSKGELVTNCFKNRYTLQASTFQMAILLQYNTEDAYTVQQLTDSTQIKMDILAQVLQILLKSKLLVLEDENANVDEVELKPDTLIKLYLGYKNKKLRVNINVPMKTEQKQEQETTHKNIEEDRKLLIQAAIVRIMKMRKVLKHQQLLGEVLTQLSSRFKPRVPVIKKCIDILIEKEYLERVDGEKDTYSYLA
Hits are given with their value; . = inactive.

SMILES	ROC1-CUL1 inh
COc1cc(CC2=NC(=O)N(CC(=O)Nc3ccc(C)cc3)C2=O)cc(Cl)c1OCc1cccc(C(=O)O)c1	45
COC(=O)c1ccc(NC(=O)CSc2nc(C)nc3sc4c(c23)CCC4)cc1	.
CCc1ccc(C)c(OC(=O)c2ccc(C)cc2)c1	.
CN(C(=S)NC(=O)C1CC1)c1ccccc1	.
O=C(O)COc1ccc(CC2=NC(=S)NC2=O)cc1	.
O=C1C(=O)N(C2CCN(C(=O)c3ccc(Cl)cc3)CC2)CCN1Cc1ccc(F)cc1	.
Oc1ccc(NCc2ccccc2OCc2ccc(Cl)cc2)cc1	.
Cc1c(/C=C2/C(=O)NC(=S)N(c3cccc(Cl)c3Cl)C2=O)c2ccccc2n1C	.
CCOC(=O)N1CCN(C2CCCN(Cc3cccc4c3OCO4)C2)CC1 (configuration not stated)	.
Cc1cccc(/C=C2/SC(=O)N(Cc3ccccc3C#N)C2=O)n1	.
Cc1ccccc1/C=C/C(=O)C1C=C(Br)C=CC(=O)C1=O (configuration not stated)	.
CCOC(=O)c1c(NC(=O)c2ccc(C)cc2)sc2c1CCCCC2	.
C[N+]1=C(c2ccc(F)c(F)c2)c2cccn2CC1	.
COC(=O)c1csc([N+](=O)[O-])c1SCc1ccccc1	.
Cc1ccc(NS(=O)(=O)c2ccc(NC(=O)Nc3ccc(Cl)cc3)cc2)c(C)c1	.
CC1CN(CC(=O)Nc2ccc(Cl)cc2)CC(C)O1 (configuration not stated)	.
OC1CCN(Cn2nnc3ccccc32)CC1	.
CC1=NN(c2nc(-c3ccc(Br)cc3)cs2)C(=O)C1N=Nc1cccc(O)c1 (configuration not stated)	.
CCN(CC)c1ccc(/C=C2\SC(=Nc3ccc(Cl)c(Cl)c3)NC2=O)o1	28.8
O=C1c2ccccc2C(=O)C(O)(O)C1(O)O	99.9
CCOc1cc(/C=N/NC(=O)c2cc(-c3cccc(OC)c3)n[nH]2)ccc1O	.
O=C1NC(=S)N(c2ccc(Cl)cc2)C(=O)/C1=C/c1cccn1-c1cccc(C(=O)O)c1	25
O=C1Nc2ccc(Br)cc2/C1=C\c1nc2ccccc2c(=O)n1-c1cccc(C(=O)O)c1	32
Cc1ccc2[nH]c3c(c2c1)CCC1C3=NNC1c1ccco1 (configuration not stated)	.
CC(C)(C)c1nc(N)c(Cl)c(C(C)(C)C)n1	.
SMILES	ROC1-CUL1 inh
Cc1ccc(-c2csc(N3C(=O)CN=C3SCc3ccc(Cl)cc3)n2)cc1	.
CCn1c(COc2ccc(C(C)C)cc2)nnc1SCC(=O)Nc1ccccc1	.
COc1cccc2c1Oc1nc(-c3ccccc3)nc(SCC(=O)Nc3ccccc3)c1C2	.
C(=N\N(c1ccccc1)c1ccccc1)/c1ccco1	.
COc1ccc(N=c2scc(-c3ccc4c(c3)OCCO4)n2CCO)cc1	.
Cc1ccc(N2NC(=O)/C(=C/c3ccc(-c4ccc(S(=O)(=O)Nc5nccs5)cc4)o3)C2=O)cc1C	84.8
COc1ccc(CC2(CO)CCN(Cc3csc(C(C)=O)c3)CC2)cc1	.
Cc1ccc(OCCCOc2c(Cl)cc(Cl)cc2/C=C2\C(=O)NN(c3ccccc3)C2=O)cc1	77
CN1C(=O)C2CCC1C1C(=O)NC(=O)C21 (configuration not stated)	.
Cc1ccc(CS(=O)(=O)Nc2ccc(F)cc2F)cc1	.
CCc1noc(C)c1C(=O)Nc1ccc(Oc2ccccc2)cc1	.
COc1ccccc1-n1c(O)c(C=C2C=Nc3ccccc32)c(=O)[nH]c1=S	.
CCc1ccccc1NC(=O)c1sc(-n2nc(C)c(Cc3ccc4c(c3)OCO4)c2C)nc1C	.
CCSc1nc2sc(C)c(C)c2c(=O)[nH]1	.
CCOc1ccc(NC(=O)CN2CCN(C3CCCCC3)C(=O)C2=O)cc1	57.8
CCOC(=O)c1ccc(CNc2nncc(-c3ccc(C)o3)n2)o1	.
C(=N\Nc1nc2c(s1)CCCC2)/c1ccccc1	.
CC(C)Cc1ccc(C(C)C(=O)Nc2cc(C(=O)Nc3ccc(F)cc3)ccc2Cl)cc1 (configuration not stated)	.
Clc1nc2ccccc2n2c(-c3ccccc3)nnc12	25
Fc1ccc(CCNC(=S)NC2CCCC2)cc1	.
COc1cc(F)ccc1-c1nc2c(cnn2-c2ccccc2)[nH]1	.
CCCCOC(=O)C(C/C=C/c1ccccc1)=NC(=O)c1ccccc1	.
O=C(c1cccc2c1OCCO2)N1CCc2[nH]nc(-c3cccc(F)c3)c2C1	.
CC1=CC(=Cc2c(O)n(-c3cccc(Cl)c3Cl)c(=S)[nH]c2=O)C(C)=N1	93
COc1ccc(C(=O)N=C(Cc2ccc(Br)cc2)C(=O)N2CCNCC2)cc1	.
SMILES	ROC1-CUL1 inh
Cc1sc2ccccc2c1Br	.
Cc1ccc(S(=O)(=O)N=C2C=C(C3C(=O)CC(C)(C)CC3=O)C(=O)c3ccccc32)cc1	.
O=C(O)C#CC12CC3CC(CC(C3)C1)C2	.
O=C(Cc1cccs1)Nc1ccccc1O	.
Cc1ccc2c(c1)C(=O)C(C(c1ccc(Cl)cc1Cl)C1C(=O)Oc3ccc(C)cc3C1=O)C(=O)O2 (configuration not stated)	56.1
CCOc1c(Br)cc(/C=C2\SC(=S)N(CC(=O)O)C2=O)cc1Br	.
Cc1ccccc1COc1ccc(Br)cc1/C=C1\C(=O)NN(c2ccccc2)C1=O	49.5
COc1ccccc1CN1CC(C(=O)NCc2cn3cc(C)ccc3n2)CCC1=O (configuration not stated)	.
Cc1ccc(-c2[nH]nc3c2C(c2ccc(Cl)cc2)C(C#N)C(=N)O3)cc1 (configuration not stated)	.
COCc1cn(CC2CCN(C(=O)NCc3ccccc3F)CC2)nn1	.
C(=C1Sc2ccccc2S1)c1ccco1	57
S=c1[nH]nc(-c2ccco2)n1-c1ccccc1	.
COc1ccc(/C=C/C(=O)Nc2sc3c(c2C(N)=O)CCCCCC3)cc1	.
Cn1c(=O)oc2cc(S(=O)(=O)N3CCCC(C(=O)NCCc4ccc(Cl)cc4)C3)ccc21 (configuration not stated)	.
Cc1ccccc1C1CCN(CCNC2CCN(c3ccc(NC(=O)c4cnccn4)cc3)CC2)C1 (configuration not stated)	.
CCCCN1C(=O)C(=Cc2ccc(OCC)c(OC)c2)C(=O)N(CCCC)C1=S	.
CC1CCCCN1S(=O)(=O)c1ccc(NC(=O)c2ccc(C(C)(C)C)cc2)cc1 (configuration not stated)	.
Cc1ccc(C2NC(=O)c3c(sc4c3CCN(C)C4)N2)c(O)c1 (configuration not stated)	.
Cc1c(Cl)cccc1N1C(=O)/C(=C/c2cc(C)n(-c3ccc(C#N)cc3)c2C)C(=O)NC1=S	.
COc1ccc(-c2ccccc2NC(=O)C2CCCN(C3CCC3)C2)cc1 (configuration not stated)	.
O=C1NC(=S)N(c2cccc(Br)c2)C(=O)/C1=C/c1cc(I)c(O)c(I)c1	26.9
Cc1cc(C(=O)CN2CCOCC2)c(C)n1-c1ccc(F)cc1	.

Screening data: PubChem, Pan Lab, Icahn School of Medicine at Mount Sinai
